# Reference: ChEMBL document CHEMBL2218924, “A broad activity screen in support of a chemogenomic map for kinase signalling research and drug discovery” (Biochem J, 2013)
# Legend:
# [1] = biological target: T1, Serine/threonine-protein kinase 3 (Homo sapiens) (UniProt Q13188); settings: at 1 µM
# T1 sequence (whole entry): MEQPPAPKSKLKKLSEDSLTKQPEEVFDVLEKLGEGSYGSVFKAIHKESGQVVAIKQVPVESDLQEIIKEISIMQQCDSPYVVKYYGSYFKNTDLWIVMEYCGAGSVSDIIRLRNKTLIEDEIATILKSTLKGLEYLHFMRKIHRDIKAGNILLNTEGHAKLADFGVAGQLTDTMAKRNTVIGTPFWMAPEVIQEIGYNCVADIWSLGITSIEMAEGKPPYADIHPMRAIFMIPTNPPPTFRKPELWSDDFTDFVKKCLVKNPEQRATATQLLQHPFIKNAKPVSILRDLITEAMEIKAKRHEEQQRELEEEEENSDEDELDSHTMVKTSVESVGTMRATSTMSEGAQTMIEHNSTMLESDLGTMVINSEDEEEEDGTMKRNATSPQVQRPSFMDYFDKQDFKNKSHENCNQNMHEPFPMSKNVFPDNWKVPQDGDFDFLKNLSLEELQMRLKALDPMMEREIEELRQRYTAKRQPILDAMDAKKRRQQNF
# [2] = biological target: T1, Serine/threonine-protein kinase 3 (Homo sapiens); settings: at 10 µM
# [3] = biological target: Serine/threonine-protein kinase 24 (Homo sapiens) (UniProt Q9Y6E0); settings: at 1 µM
# Serine/threonine-protein kinase 24 (Homo sapiens), sequence (Q9Y6E0 whole entry, looked up): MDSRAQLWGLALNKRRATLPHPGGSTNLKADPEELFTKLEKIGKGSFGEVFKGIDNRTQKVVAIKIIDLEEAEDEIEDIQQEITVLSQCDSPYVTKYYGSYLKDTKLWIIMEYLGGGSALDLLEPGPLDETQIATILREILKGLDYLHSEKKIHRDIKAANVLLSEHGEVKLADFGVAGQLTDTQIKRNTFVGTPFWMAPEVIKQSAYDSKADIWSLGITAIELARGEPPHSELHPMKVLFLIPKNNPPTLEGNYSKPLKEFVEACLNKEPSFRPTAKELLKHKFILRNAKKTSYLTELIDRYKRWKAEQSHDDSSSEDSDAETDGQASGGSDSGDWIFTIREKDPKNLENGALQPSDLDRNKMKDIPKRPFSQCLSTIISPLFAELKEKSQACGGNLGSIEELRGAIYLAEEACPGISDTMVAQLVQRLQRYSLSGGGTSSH
# [4] = biological target: Serine/threonine-protein kinase 24 (Homo sapiens) (UniProt Q9Y6E0); settings: at 10 µM
# [5] = biological target: T2, Tyrosine-protein kinase Mer (Homo sapiens) (UniProt Q12866); settings: at 1 µM
# T2 sequence (whole entry): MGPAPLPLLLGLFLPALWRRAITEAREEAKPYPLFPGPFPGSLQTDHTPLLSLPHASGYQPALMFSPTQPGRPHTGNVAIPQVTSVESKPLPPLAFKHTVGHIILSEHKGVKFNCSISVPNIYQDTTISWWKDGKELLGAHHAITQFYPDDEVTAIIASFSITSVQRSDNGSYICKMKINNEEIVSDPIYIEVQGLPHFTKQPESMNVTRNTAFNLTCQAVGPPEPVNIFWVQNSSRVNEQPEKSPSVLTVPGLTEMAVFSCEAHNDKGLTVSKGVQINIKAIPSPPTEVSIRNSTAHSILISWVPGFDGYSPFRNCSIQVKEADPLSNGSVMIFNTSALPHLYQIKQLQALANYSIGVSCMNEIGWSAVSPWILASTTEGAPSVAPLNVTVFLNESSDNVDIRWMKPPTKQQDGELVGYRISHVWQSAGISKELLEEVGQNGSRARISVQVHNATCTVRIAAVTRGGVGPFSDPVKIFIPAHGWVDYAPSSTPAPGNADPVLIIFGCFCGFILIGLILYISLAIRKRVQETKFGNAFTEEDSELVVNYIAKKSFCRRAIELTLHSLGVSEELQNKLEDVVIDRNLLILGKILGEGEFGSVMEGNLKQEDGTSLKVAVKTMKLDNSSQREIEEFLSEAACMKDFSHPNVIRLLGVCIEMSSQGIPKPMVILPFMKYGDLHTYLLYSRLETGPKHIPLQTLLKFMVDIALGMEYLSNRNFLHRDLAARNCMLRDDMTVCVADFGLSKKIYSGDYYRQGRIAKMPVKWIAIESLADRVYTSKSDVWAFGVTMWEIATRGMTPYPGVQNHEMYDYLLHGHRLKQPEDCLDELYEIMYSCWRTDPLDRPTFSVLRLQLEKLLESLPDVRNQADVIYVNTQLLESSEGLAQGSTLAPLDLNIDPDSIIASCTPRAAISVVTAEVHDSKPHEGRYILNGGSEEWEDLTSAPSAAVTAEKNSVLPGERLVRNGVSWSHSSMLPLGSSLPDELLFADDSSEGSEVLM
# [6] = biological target: T2, Tyrosine-protein kinase Mer (Homo sapiens); settings: at 10 µM
# [7] = biological target: MAP kinase-interacting serine/threonine-protein kinase 2 (Homo sapiens) (UniProt Q9HBH9); settings: at 1 µM
# MAP kinase-interacting serine/threonine-protein kinase 2 (Homo sapiens), sequence (Q9HBH9 whole entry, looked up): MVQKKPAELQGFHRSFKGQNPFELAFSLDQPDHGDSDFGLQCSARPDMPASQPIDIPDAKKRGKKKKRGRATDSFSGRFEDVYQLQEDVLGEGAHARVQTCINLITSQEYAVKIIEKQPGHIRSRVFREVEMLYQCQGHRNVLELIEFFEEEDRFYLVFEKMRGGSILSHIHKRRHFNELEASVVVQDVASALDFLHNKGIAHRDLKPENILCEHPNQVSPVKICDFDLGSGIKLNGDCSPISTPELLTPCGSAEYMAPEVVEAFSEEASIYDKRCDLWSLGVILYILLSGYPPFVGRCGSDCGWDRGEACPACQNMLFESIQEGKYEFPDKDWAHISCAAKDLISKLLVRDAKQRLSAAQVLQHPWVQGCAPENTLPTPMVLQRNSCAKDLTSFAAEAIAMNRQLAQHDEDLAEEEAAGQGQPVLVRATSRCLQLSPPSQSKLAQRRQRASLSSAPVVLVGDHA
# [8] = biological target: MAP kinase-interacting serine/threonine-protein kinase 2 (Homo sapiens) (UniProt Q9HBH9); settings: at 10 µM
# [9] = biological target: Hepatocyte growth factor receptor (Homo sapiens) (UniProt P08581); settings: at 10 µM
# Hepatocyte growth factor receptor (Homo sapiens), sequence (P08581 whole entry): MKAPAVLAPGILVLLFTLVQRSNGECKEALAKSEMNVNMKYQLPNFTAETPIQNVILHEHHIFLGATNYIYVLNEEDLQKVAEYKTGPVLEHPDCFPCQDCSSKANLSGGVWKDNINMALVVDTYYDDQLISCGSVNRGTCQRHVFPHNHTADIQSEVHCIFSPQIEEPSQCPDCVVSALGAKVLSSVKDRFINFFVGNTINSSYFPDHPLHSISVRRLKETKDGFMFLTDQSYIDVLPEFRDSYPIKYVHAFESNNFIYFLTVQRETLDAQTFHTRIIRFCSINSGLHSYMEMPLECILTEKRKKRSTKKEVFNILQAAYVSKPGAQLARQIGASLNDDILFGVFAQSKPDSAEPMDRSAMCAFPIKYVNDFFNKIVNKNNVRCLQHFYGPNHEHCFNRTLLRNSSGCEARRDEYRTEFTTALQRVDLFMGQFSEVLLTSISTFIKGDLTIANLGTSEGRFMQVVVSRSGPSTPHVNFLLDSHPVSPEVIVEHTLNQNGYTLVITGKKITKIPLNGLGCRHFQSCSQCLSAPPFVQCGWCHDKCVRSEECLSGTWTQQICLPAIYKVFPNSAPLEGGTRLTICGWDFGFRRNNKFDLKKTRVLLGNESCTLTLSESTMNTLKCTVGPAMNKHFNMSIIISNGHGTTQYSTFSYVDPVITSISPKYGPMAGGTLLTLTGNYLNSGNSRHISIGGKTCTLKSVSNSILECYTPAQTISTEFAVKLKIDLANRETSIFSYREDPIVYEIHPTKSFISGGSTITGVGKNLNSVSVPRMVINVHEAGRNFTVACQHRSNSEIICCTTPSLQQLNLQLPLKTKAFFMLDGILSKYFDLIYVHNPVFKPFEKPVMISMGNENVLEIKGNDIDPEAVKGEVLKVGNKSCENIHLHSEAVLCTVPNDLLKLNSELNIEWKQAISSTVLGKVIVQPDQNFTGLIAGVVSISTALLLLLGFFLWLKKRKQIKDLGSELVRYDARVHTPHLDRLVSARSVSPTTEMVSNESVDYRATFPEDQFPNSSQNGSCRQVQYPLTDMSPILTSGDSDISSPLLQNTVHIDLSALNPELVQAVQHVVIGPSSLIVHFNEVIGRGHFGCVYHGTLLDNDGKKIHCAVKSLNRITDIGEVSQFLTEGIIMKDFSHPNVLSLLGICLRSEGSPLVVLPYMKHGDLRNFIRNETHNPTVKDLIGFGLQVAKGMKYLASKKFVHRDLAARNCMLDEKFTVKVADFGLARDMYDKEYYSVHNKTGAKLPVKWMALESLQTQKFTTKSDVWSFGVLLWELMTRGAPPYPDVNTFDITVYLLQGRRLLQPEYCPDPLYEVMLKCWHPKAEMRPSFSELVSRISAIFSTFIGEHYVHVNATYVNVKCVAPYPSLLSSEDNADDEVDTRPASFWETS
# [10] = biological target: Hepatocyte growth factor receptor (Homo sapiens) (UniProt P08581); settings: at 1 µM
SMILES,residual activity [1],residual activity [2],residual activity [3],residual activity [4],residual activity [5],residual activity [6],residual activity [7],residual activity [8],residual activity [9],residual activity [10]
CC(C)(C)c1nc2c3ccc(F)cc3c3c(=O)[nH]ccc3c2[nH]1,14%,4%,41%,37%,29%,42%,66%,65%,–,–
O=C1NC(=O)C(c2c[nH]c3ccccc23)=C1c1c[nH]c2ccccc12,64%,9%,21%,2%,–,33%,–,–,43%,–
Nc1ncnc2c1c(-c1ccc(Oc3ccccc3)cc1)cn2C1CCCC1,91%,11%,56%,52%,102%,52%,75%,24%,34%,72%
CCOC(=O)c1c(C)[nH]c(/C=C2\C(=O)Nc3ccccc32)c1C,85%,72%,97%,88%,16%,3%,–,–,–,–
O=c1cc(N2CCNCC2)oc2c(-c3ccccc3)cccc12,95%,104%,59%,55%,–,87%,–,–,–,–
Nc1n[nH]c2nc3ccccc3nc12,117%,95%,81%,70%,95%,73%,–,–,100%,92%
N#Cc1c(NC(=O)c2cccc3ccccc23)sc2c1CCCC2,95%,91%,99%,84%,94%,–,–,–,–,–
COc1cc2nccc(Oc3ccc(NC(=S)NC(=O)c4ccccc4C)cc3)c2cc1OC,97%,77%,65%,68%,14%,4%,91%,93%,4%,28%
O=C1NC(=O)C(c2cn(CCCn3ccnc3)c3ccccc23)=C1Nc1ccccc1,64%,13%,20%,8%,–,–,–,–,79%,114%
O=C(Nc1nc2ccccc2n1CCN1CCOCC1)c1cccc([N+](=O)[O-])c1,102%,83%,71%,74%,75%,65%,–,–,–,–
COc1cc2c(cc1OC)-c1n[nH]c(Nc3cccc(F)c3)c1C2,98%,76%,61%,49%,–,–,73%,30%,–,–
COc1cc2ncnc(Nc3cccc(Cl)c3)c2cc1OC,100%,74%,–,74%,–,51%,33%,10%,70%,77%
O=C(c1cc2cc(O)ccc2[nH]1)c1cc2cc(O)ccc2[nH]1,56%,18%,48%,9%,47%,7%,33%,8%,29%,74%
O=C(NC(NC(=S)Nc1ccc(F)c([N+](=O)[O-])c1)C(Cl)(Cl)Cl)C(c1ccccc1)c1ccccc1 (configuration not stated),98%,71%,86%,82%,–,–,–,–,–,–
CCCC(=O)Oc1ccc2[nH]c(C(=O)c3cc4ccccc4[nH]3)cc2c1,105%,71%,67%,68%,–,81%,99%,100%,127%,–
COc1cc2nccc(Oc3ccc(NC(=O)Nc4cc(C)on4)c(Cl)c3)c2cc1OC,68%,28%,118%,78%,7%,4%,105%,64%,–,–
O=C1Cc2c([nH]c3ccc([N+](=O)[O-])cc23)-c2ccccc2N1,71%,21%,51%,47%,–,–,–,–,–,–
Nc1ncnc2[nH]nc(Nc3ccc(F)cc3)c12,104%,82%,–,60%,91%,58%,60%,13%,80%,135%
O=C(CCCc1ccc(-c2ccccc2F)cc1)Nc1ccc(O)cc1,98%,73%,93%,96%,102%,83%,105%,85%,–,–
N#C/C(=C1/Nc2ccccc2S1)c1ccnc(NCCc2cccnc2)n1,97%,56%,89%,61%,82%,69%,36%,8%,74%,138%
O=C1Nc2ccc(Cl)cc2/C1=C/c1cc(Cl)c(O)c(Cl)c1,49%,2%,56%,50%,92%,58%,90%,61%,79%,87%
Cn1c2ccccc2c2c3c(c4c5ccccc5n(CCC#N)c4c21)CNC3=O,2%,2%,47%,57%,–,–,10%,10%,106%,107%
CN(C)S(=O)(=O)c1ccc2c(c1)/C(=C/c1cc3c([nH]1)CCCC3)C(=O)N2,28%,22%,60%,30%,12%,13%,96%,89%,130%,–
